Experimental data published in the OligoGym collection.

These sequences were tested against HIP1R (assay: pooled miR-30 sensor sort-seq; sequence = guide strand). Conditions: shRNA.
Further: reference of the scale not given here.

| Sequence | sensor-assay potency score (higher = more potent) |
| --- | --- |
| TTGAAGTACAGCATGTCGGAGG | -0.0916 |
| TTTGTCAAGCTGGTGGTCCTGT | 0.332 |
| ATGTTGTTGACATCGGTCCCAG | -0.946 |
| TAATCAAACATCTCCACAGTGA | -0.629 |
| TTCTTGGTGGTTACACTTCGGG | -1.05 |

These sequences were tested against HIST1H2BM in the same assay as above. Conditions: shRNA.

| Sequence | sensor-assay potency score (higher = more potent) |
| --- | --- |
| TACACATACACAGAGTAGCTCT | -0.419 |
| TAGCCTTGGAAGAGATGCCGGT | -0.26 |
| TAGCAGTAGGCGCACGGCCGTC | -1.42 |
| TTCTTTCCATCCTTCTTCTGAG | -0.665 |
| TTGTACACATACACAGAGTAGC | -0.844 |
| TCCATCCTTCTTCTGAGCCTTG | -1.16 |
| TTTGCGCTTCTTTCCATCCTTC | -0.136 |
| TACACAGAGTAGCTCTCCTTGC | -0.828 |
| ATACACAGAGTAGCTCTCCTTG | -0.936 |
| TTAATGGCCTTCTTGGAGCCTT | -0.535 |
| TTGTTAATGGCCTTCTTGGAGC | -1.15 |
| TTCCATCCTTCTTCTGAGCCTT | -0.589 |

What follows are sequences tested against HIST1H2BN in the same assay as above. Conditions: shRNA.

| Sequence | sensor-assay potency score (higher = more potent) |
| --- | --- |
| TTGGAGCCTTTCTTCGGGGCAG | -0.909 |
| TTGTACACGTACACGGAGTAGC | -0.485 |
| TTCTTGGAGCCTTTCTTCGGGG | -0.852 |
| TTGGACGAGATACCGGTGTCGG | -1.16 |
| TCGAAGATGTCATTGACGAAGG | -1.38 |
| TCTTCTGGGCCTTTGTCACTGC | -0.0714 |
| TTCTGGGCCTTTGTCACTGCCT | -1.05 |
| TTTGTCACTGCCTTCTTGGAGC | -0.47 |
| TCACTGCCTTCTTGGAGCCTTT | -1.34 |
| TTCTTCTGGGCCTTTGTCACTG | -0.654 |
| TTGCCGTCCTTCTTCTGGGCCT | -0.777 |
| TGGCCTTGGACGAGATACCGGT | -1.2 |
| TACACGTACACGGAGTAGCTCT | -0.756 |

Each sequence was assayed against HIST1H4A in the same assay as above. Conditions: shRNA.

| Sequence | sensor-assay potency score (higher = more potent) |
| --- | --- |
| TAGATCAGACCAGAGATCCGCT | 0.162 |
| TAGACCACGTCCATGGCAGTGA | -0.363 |
| TGTCACGCAACACCTTGCGGTG | -1.69 |
| TCTCCTCGTAGATCAGACCAGA | -0.957 |
| TATAGGTGACAGCGTCACGGAT | -1.01 |
| ATGTTGTCACGCAACACCTTGC | -1.02 |
| ATAGGTGACAGCGTCACGGATC | -0.773 |
| TCACGCAACACCTTGCGGTGGC | 0.266 |
| AAAAACACCTTGAGCACCCCGC | 0.101 |
| AACACCTTGAGCACCCCGCGAG | -0.99 |
